Reference: PubChem BioAssay (NCATS)
Results filed as inconclusive are left out. The source made the active and inactive calls. Calls come from the whole dose curve; as a rule, active = well fitted inhibition curve with a large enough effect; inconclusive = small, poorly fitted or top-dose-only effect; inactive = flat fitted curve, though single readings scatter.

Columns and labels:
Test in all cases: qHTS profiling for inhibitors of Plasmodium falciparum proliferation (AID 504749); note: nearly all actives have a fitted effect of over 60% in size
Settings in all cases: P. falciparum in erythrocytes, SYBR Green DNA, 72 h; series mostly up to 28.7 µM
[1] = tested on: P94_40
How it was run: (§1)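 Fluorescence of SYBR Green-bound parasite DNA, read at 485/535 nm, served as the growth measure. Infected erythrocytes were cultured with compound 72 h; artemisinin (0.29 uM) and DMSO wells defined the normalization range.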

[2] = tested on: PAD
How it was run: as §1

[3] = tested on: PC15
How it was run: as §1

[4] = tested on: PC26
How it was run: as §1

[5] = tested on: PC49
How it was run: as §1

[6] = tested on: SC27B
How it was run: as §1

[7] = tested on: TAB109
How it was run: as §1

[8] = tested on: TAB113
How it was run: as §1

[9] = tested on: TAB165
How it was run: as §1

[10] = tested on: W2
How it was run: as §1

Measured: Potency
Potency is the fitted concentration of half-maximal effect.

CCC(O)c1ccccc1 (stereo not given)
inactive: all assays above

N=C(N)n1cccn1
inactive: all assays above

CCc1ccc(S(=O)(=O)O)cc1
inactive: all assays above

CC(CNC(=O)c1cccnc1)NC(=O)c1cccnc1 (stereo not given)
inactive: all assays above

CC(=O)N[C@@H]1C(O[C@H]2O[C@H](C(=O)O)C(O)[C@H](O)[C@H]2O)[C@H](O)[C@@H](CO)O[C@H]1O[C@@H]1C(C(=O)O)O[C@@H](O[C@H]2[C@H](O)[C@@H](CO)OC(O)[C@@H]2NC(C)=O)[C@H](O)[C@H]1O (stereo not given in full)
inactive: all assays above

C=CC[C@@H]1/C=C(\C)C[C@H](C)C[C@H](OC)[C@H]2O[C@@](O)(C(=O)C(=O)N3CCCC[C@H]3C(=O)O[C@H](/C(C)=C/[C@@H]3CC[C@@H](O)[C@H](OC)C3)[C@H](C)[C@@H](O)CC1=O)[C@H](C)C[C@@H]2OC
active: [1] 2000 nM | [2] 1410 nM | [3] 2240 nM | [4] 1690 nM | [5] 2000 nM | [6] 1780 nM | [7] 2000 nM | [8] 1780 nM | [9] 1410 nM | [10] 338 nM

Cc1cc(=O)c(C(=O)N[C@@H](C(=O)N[C@@H]2C(=O)N3C(C(=O)O)=C(CSc4nnnn4C)CS[C@H]23)c2ccc(O)cc2)c[nH]1
inactive: all assays above

CCCCCCCCCCCC(=O)N(CCO)CCO
inactive: all assays above

CC(C)(C)CC(C)(C)c1cc(Cc2cc(C(C)(C)CC(C)(C)C)cc(-n3nc4ccccc4n3)c2O)c(O)c(-n2nc3ccccc3n2)c1
inactive: all assays above

CC(C)c1nc(N(C)S(C)(=O)=O)nc(-c2ccc(F)cc2)c1/C=C/C(O)CC(O)CC(=O)O (stereo not given)
inactive: all assays above

C=Cc1ccc(S(=O)(=O)O)cc1
inactive: all assays above

CN[C@@H]1[C@H](O[C@H]2[C@H](O[C@H]3[C@H](O)[C@@H](O)[C@H](N=C(N)N)[C@@H](O)[C@@H]3N=C(N)N)O[C@@H](C)[C@]2(O)C=O)O[C@@H](CO)[C@H](O)[C@H]1O
inactive: all assays above

NC(=O)[C@H]1O[C@@H](O)[C@H](O)[C@@H](O)[C@@H]1O
inactive: all assays above

O=C(O)c1ccc(OCCn2ccnc2)cc1
inactive: all assays above

CCN(CC)CCOC(=O)c1cccnc1
inactive: all assays above

O=P(O)(O)O
inactive: all assays above

O=C(O)COc1ccc(CCNS(=O)(=O)c2ccccc2)s1
inactive: all assays above

FCOC(C(F)(F)F)C(F)(F)F
inactive: all assays above

Nc1ncnc2c1ncn2[C@H]1CC[C@@H](CO)O1
inactive: all assays above

COc1ccc(/C=C/C(=O)OCCC(C)C)cc1
inactive: all assays above

CC(C)CCCC(C)NC(C)C (stereo not given)
inactive: all assays above

OB(O)O
inactive: all assays above

NC(=O)[C@@H]1CCCN1C(=O)[C@H](Cc1cnc[nH]1)NC(=O)[C@@H]1CCC(=O)N1
inactive: all assays above

O=C(O)/C=C/C(=O)Nc1ccc(S(=O)(=O)Nc2nccs2)cc1
inactive: all assays above

C[C@H](CCC(=O)O)[C@H]1CC[C@H]2[C@@H]3CC[C@@H]4C[C@H](O)CC[C@]4(C)[C@H]3C[C@H](O)[C@]12C
inactive: all assays above
